# Screening results: PubChem BioAssay, several laboratories
# BoNT F protease = blocks Botulinum neurotoxin F light chain protease; Multiplex microsphere protease cleavage assay, flow cytometry; inhibition, % at 10 µM; AID 588497; 360,000 compounds, 0.22% hits; in the data active = inhibition above about 35%, passing the limit was not always enough; inconclusive = no clear call, values can overlap the other calls; also: plate controls were buffer without enzyme for full effect and enzyme alone for no effect
# BoNT-A LC inh2 = inhibitors of Botulinum neurotoxin A light chain protease | multiplex microsphere protease substrate cleavage, flow cytometry | inhibition, % at 10 µM | 360,000 compounds, 0.17% hits | AID 588499; also: plate controls were buffer without enzyme for full effect and enzyme alone for no effect
# Anthrax LF prot = anthrax lethal factor protease inhibition | multiplex microsphere protease cleavage assay, LF | inhibition, % at 10 µM | 360,000 compounds, 0.12% hits | AID 588501; also: plate controls were buffer without enzyme for full effect and enzyme alone for no effect
# Autofluor counter = flagged as autofluorescent in microsphere protease counterscreen; compound autofluorescence counterscreen, microsphere flow cytometry; active compounds read high; fluorescence intensity (concentration not given with the values); 360,000 compounds, 3.1% hits; in the data active = fluorescence intensity above about 16000; inconclusive = no clear call, values can overlap the other calls
# MazEF act = increases E. coli MazEF RNase cleavage of RNA; P0AE70; AID 504720; 350,000 compounds, 0.32% hits; activation, % at 20 µM; FAM/BHQ RNA-DNA oligo cleavage fluorescence, 5 h; in the data active = activation above about 50%
# Target sequence (P0AE70 whole entry, looked up): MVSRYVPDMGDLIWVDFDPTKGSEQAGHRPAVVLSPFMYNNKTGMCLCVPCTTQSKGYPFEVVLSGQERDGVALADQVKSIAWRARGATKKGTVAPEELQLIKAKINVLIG
# The depositor's hits bear a star; ? = inconclusive; · = no result given; + = active, no number. Shown are actives, neighbours in structure and some others; about 3.7% of the full set was active somewhere. Rule as the data show it, unless noted: active = inhibition above about 30%; inconclusive = no clear call, values can overlap the other calls; inactive = below that.
SMILES,BoNT F protease,BoNT-A LC inh2,Anthrax LF prot,Autofluor counter,MazEF act
O=C(NC(c1ccccc1)c1ccc2ccccc2n1)C1CCN(Cc2cccc(C(F)(F)F)c2)CC1 (stereo not given),-2,0,0,3985,·
O=C(N=c1ccn(-c2nc3ccccc3nc2NS(=O)(=O)c2ccccc2)cc1)c1cccs1,2,1,0,1941,413*
CCOC(=O)Cn1c(=O)oc2cc(S(=O)(=O)Nc3cc(Cl)ccc3OC)ccc21,-3,0,2,5601,-2
CCCCNC(=O)c1cc2c(=O)n3cccc(C)c3nc2n(Cc2ccncc2)c1=N,-4,-4,0,24016*,29
Cc1oc2c(c1C(=O)c1ccc(Cl)cc1)C(=O)C(=O)c1ccccc1-2,13,30*,21,1961,5
Cc1ccnc(NC(=O)c2cc(-n3cnnc3)ccc2Cl)c1,0,?,2,22908*,2
Cc1cccc(NC(=O)CSc2nnc(CNC(=O)c3ccco3)o2)c1,-1,0,1,5198,3
O=[N+]([O-])c1c(NCCCO)cc(Sc2nc3ccccc3s2)c2nonc12,2,?,-2,23409*,114*
COc1ccc(Cn2nnnc2C(c2cc3cc(C)ccc3[nH]c2=O)N2CCN(C)CC2)cc1 (stereo not given),-4,2,0,3516,6
O=C(C1CCC(=O)N1C1CCCC1)N1CCC2(CC1)OCCO2 (stereo not given),1,0,-5,20240*,-4
Cc1cccc(OCc2nnc(SCC(=O)N(c3ccccc3)C3CCS(=O)(=O)C3)o2)c1 (stereo not given),3,0,-1,3823,7
CCOc1ccc(C(=O)C(C)OC(=O)CN2C(=O)NC(C)(C)C2=O)cc1 (stereo not given),-4,0,-2,6777,2
Cc1nc(C(=O)Nc2cccc(Cl)c2)nn1-c1cc(OC(C)C)c(Cl)cc1Cl,-4,?,0,23251*,-1
O=C(Nc1ccccc1F)c1csc(COCCO)n1,-2,1,4,2766,·
Cc1cc2ccccn2c1C(=O)c1ccc([N+](=O)[O-])o1,2,0,-4,3885,5
COCCn1c(=S)[nH]c2cc(C(=O)N3CCc4ccccc43)ccc2c1=O,-5,-4,-4,24139*,-5
CN(C)CCNC(=O)c1cc(Br)ccc1Cl,0,-1,0,21132*,2
COc1ccc(-n2c(SC)nc(O)c(Cc3ccccc3)c2=O)cc1,-2,?,0,22787*,5
COc1cc(C2C(C#N)=C(N)OC3=C2C(=O)CCC3)c([N+](=O)[O-])cc1OC (stereo not given),11,2,8,4261,110*
O=C(NC1CCCC1)c1ccc(COc2ccccc2Br)o1,-2,2,0,3790,4
CCCc1cc2c(=O)c(-c3nc4ccccc4s3)c(COCC(=O)O)oc2cc1O,-15,-2,2,5460,60*
Cc1cc(/C=N\NC(=O)CC(=O)NC2CCCCC2)c(C)n1-c1cccc(Cl)c1Cl,2,-1,-2,1967,-2
CCCSc1cc(=O)n(-c2ccccc2)nc1C(=O)OCC,-2,0,3,22530*,3
COc1ccc(CNC(=O)CCCCCn2c(SCC#N)nc3cc4c(cc3c2=O)OCO4)cc1,0,?,2,19698*,-38
Nc1c(-c2ccccc2)n[nH]c1-c1ccccc1,-5,?,-2,23500*,5
SMILES,BoNT F protease,BoNT-A LC inh2,Anthrax LF prot,Autofluor counter,MazEF act
COc1ccc2nc(SCC(=O)N3CC(=O)Nc4ccccc43)c(C#N)cc2c1,14,8,5,3506,58*
COC(=O)C1=C(C)N(Cc2ccc(OC)cc2)C(=O)C1,-3,-2,-6,20549*,-4
COc1ccc([C@H]2C[C@@H](O)[C@H](n3cc(-c4ccc(F)cc4)nn3)CN2CC2CCCCC2)cc1,-1,0,-6,3720,-3
COc1ccc(NS(=O)(=O)Cc2ccccc2)cc1OC,-2,2,0,21419*,-3
O=C1NC2=C(C(=O)CCC2)C(c2ccc(OC(F)F)cc2)N1 (stereo not given),1,-3,6,3660,-14
Cc1cc(C)n(C(N)=NC(=O)c2ccccc2)n1,-5,0,0,3953,7
S=c1[nH]nc(C2CCCCC2)n1/N=C/C(Cl)=C\c1ccccc1,-2,0,-2,2498,3
O=C(NCC(=O)N1CCN(Cc2ccccc2)CC1)c1cc(Cl)cc([N+](=O)[O-])c1,5,0,-1,3818,-7
Cc1ccc(NC(=S)Nc2cccc(-c3n[nH]c(=S)o3)c2)cc1,0,0,-2,6012,2
Cn1cc(C(CC(=O)O)C(=O)O)c2ccccc21 (stereo not given),-2,0,2,23907*,3
O=[N+]([O-])c1ccccc1/C=N/Nc1nc(N2CCCC2)nc(N2CCCC2)n1,3,0,-8,3910,4
CCOC(=O)Cn1c(=O)oc2cc(S(=O)(=O)NCCc3ccc(OCC)c(OCC)c3)ccc21,1,?,1,22861*,-7
Cc1ccc(OCC(=O)N(Cc2ccc(N(C)C)cc2)C2CCS(=O)(=O)C2)cc1C (stereo not given),?,2,27,3505,-2
COc1ccc(OC)c(C2SCCN2S(C)(=O)=O)c1 (stereo not given),4,0,1,22914*,-1
Cc1ccc(C2=NN(S(=O)(=O)c3ccccc3)C(c3ccco3)C2)cc1 (stereo not given),3,-2,4,7991,-1
O=C(Cc1ccccc1)Nc1ccc(C(=O)O)cc1,-3,?,3,23610*,0
COc1ccc(-n2nnnc2C(c2ccccc2)N2CCN(C/C=C/c3ccccc3)CC2)cc1 (stereo not given),7,2,8,4222,·
CCc1ccc(C2=CC(c3cc(Br)ccc3F)n3ncnc3N2)cc1 (stereo not given),-1,0,0,8197,-14
c1ccc(CN2CCC3CC2c2ccc(N4CCOCC4)cc23)cc1 (stereo not given),-3,0,-12,3662,-4
COc1ccc(-c2csc(C)n2)cc1,10,1,1,8707,3
CC1Cc2ccccc2N1C(=O)COC(=O)c1ccccc1NCCO (stereo not given),0,-4,0,6754,4
COc1cccc(CN2CCN(Cc3cc(OC)c(OC)cc3[N+](=O)[O-])CC2)c1,14,?,-13,16274*,-2
COC(=O)COc1ccc(S(=O)(=O)Nc2ccccc2SC)cc1,-6,?,-2,23132*,9
COc1cc(C(=O)NCC(c2ccco2)N2CCCC2)ccc1OCc1c(C)noc1C (stereo not given),-3,-2,-2,23986*,-1
Cc1c(OCC(=O)NCc2ccncc2)ccc2c3c(c(=O)oc12)CCCC3,31,12,7,2715,53*
C[C@H]1CN([C@@H](C)CO)C(=O)c2cc(Br)cnc2O[C@H]1CN(C)C(=O)c1ccc2c(c1)OCO2,-4,0,-3,2957,-3
Cc1ccc(C(=O)Cn2c(=N)n(CCN3CCOCC3)c3ccccc32)cc1,-3,0,1,4052,4
